Where “and” joins values, the source holds several entries; their conditions need not be identical. Identical values can stand only once. Results filed as inconclusive are left out. A structure can be active in one record and inactive in another. Calls of active or inactive are those of the source. Unless noted, the call rests on the fitted dose curve.
Tests used:
[1] = Nuclear factor erythroid 2-related factor 2/antioxidant responsive element (Nrf2/ARE) small molecule agonists: qHTS cell viability counter screen in human keratinocytes (AID 1919968; active means well fitted curve in the direction sought with a large enough effect in the repeat runs; an effect the other way counts as inactive or inconclusive; further: nearly all actives have a fitted effect of over 55% in size; further: potency means the concentration at half of the fitted maximal effect)
Procedure, shortened: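 Cells of the KeratinoSens line were plated at 1,500 per well and left for 5 h before compound transfer from DMSO stocks. After a 23 h incubation (37 C, 5% CO2), CellTiter-Fluor was added. Signal was taken as fluorescence intensity 1 h later.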

[2] = Nuclear factor erythroid 2-related factor 2/antioxidant responsive element (Nrf2/ARE) small molecule agonists: luciferase reporter gene qHTS assay in human keratinocytes (AID 1919969); further: nearly all actives have a fitted effect of over 35% in size; further: potency means the concentration at half of the fitted maximal effect
[3] = target: Gonadotropin-releasing hormone receptor (Homo sapiens) (UniProt P30968); test: Human gonadotropin-releasing hormone receptor (GnRHR) small molecule agonists, calcium flux assay in GnRHR-HEK293 cells (AID 1920063); further: nearly all actives have a fitted effect of over 35% in size
Procedure, shortened: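 Compounds dissolved in DMSO are pin-transferred onto dye-loaded GnRHR-HEK293 cells, which were seeded 18 h before at 37 C/5% CO2. Calcium signal is read as fluorescence intensity at 1 s intervals for 3 min.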

[4] = target: KiSS-1 receptor (Homo sapiens) (UniProt Q969F8); test: Human kisspeptin (KISS1R) small molecule agonists, calcium flux assay in KISS1R-HEK293 cells (AID 1920064; active means well fitted curve in the direction sought with a large enough effect in the repeat runs; an effect the other way counts as inactive or inconclusive)
Procedure, shortened: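 Cell line: HEK293, stable human KISS1R. Dye loading 1 h at 37 C after 18 h culture. Read: kinetic fluorescence, 480/540 nm, 3 min at 1 s intervals.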

[5] = G protein-coupled receptor (GPCR) small molecule agonists, calcium flux assay: HEK293 wild type cell line counter screen (AID 1920065)
Procedure, shortened: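 Tox21 10K compounds, 15 concentrations each in triplicate, pin-transferred in DMSO onto dye-loaded cells; kinetic read at 480/540 nm for 3 min, 1 s intervals.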

[6] = p53 small molecule agonists, cell-based qHTS assay with human liver microsomes (AID 1963577);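 further: p53 response element beta-lactamase reporter cells with liver microsomes plus NADPH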
Procedure, shortened: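 p53RE-bla cells; 5 h settle, 37 C/5% CO2; cpd + HLM 0.5 mg/mL + NADPH 0.5 mg/mL (final); 16 h 37 C; LiveBLAzer 2 h RT dark; fluorescence readout.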

[7] = p53 small molecule agonists, cell-based qHTS assay with rat liver microsomes (AID 1963578)
Procedure, shortened: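 Rat liver microsome activation: microsomes 0.5 mg/mL, NADPH 0.5 mg/mL final; p53RE-bla cells, 16 h 37 C; LiveBLAzer readout, 2 h RT dark.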

[8] = p53 small molecule agonists, cell-based qHTS assay with human liver microsomes: qHTS cell viability counter screen (AID 1963579); further: nearly all actives have a fitted effect of over 45% in size; further: potency means the concentration at half of the fitted maximal effect
Procedure, shortened: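 Luminescent CellTiter-Glo read-out, 30 min at room temperature, gauged cytotoxicity in p53RE-bla cells exposed 16 h at 37 C to DMSO-dissolved compounds with metabolic activation by human liver microsomes and NADPH, each 0.5 mg/mL final.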

[9] = p53 small molecule agonists, cell-based qHTS assay with rat liver microsomes: qHTS cell viability counter screen (AID 1963580); further: nearly all actives have a fitted effect of over 45% in size; further: potency means the concentration at half of the fitted maximal effect
Procedure, shortened: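 Cytotoxicity counter screen: intracellular ATP measured by CellTiter-Glo luminescence in the same wells as the beta-lactamase reporter read, on HCT-116 p53RE-bla cells exposed 16 h at 37 C to compounds with rat liver microsomes and NADPH, each 0.5 mg/mL final.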

[10] = p53 small molecule agonists, cell-based qHTS assay: qHTS cell viability counter screen (AID 1963581); further: nearly all actives have a fitted effect of over 45% in size; further: potency means the concentration at half of the fitted maximal effect
Procedure, shortened: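 ATP content measured by luminescence in HCT-116 p53RE-bla cells treated 16 h at 37 C, same wells as the reporter screen.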

[11] = target: 5-hydroxytryptamine receptor 2A (Homo sapiens) (UniProt P28223); test: 5-hydroxytryptamine receptor 2A (HTR2A) small molecule agonists, cell-based qHTS assay (AID 1963587); further: nearly all actives have a fitted effect of over 30% in size; further: potency means the concentration at half of the fitted maximal effect
Procedure, shortened: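 CHO cells stably expressing human HTR2A, plated 18 h, loaded with calcium dye 1 h at 37 C. Agonist mode: compounds added and intracellular calcium fluorescence recorded kinetically for 2 min at 1 sec intervals.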

[12] = target: Muscarinic acetylcholine receptor M1 (Homo sapiens) (UniProt P11229); test: Cholinergic receptor muscarinic 1 (CHRM1) small molecule antagonists, cell-based qHTS assay (AID 1963588); further: nearly all actives have a fitted effect of over 40% in size
Procedure, shortened: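 Compounds were tested at 15 concentrations in three independent runs. Dye-loaded CHRM1-CHO cells were exposed 5 min at room temperature before stimulation by acetylcholine added at 50nM. Intracellular calcium was read kinetically on FDSS for 3 min.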

[13] = target: Muscarinic acetylcholine receptor M1 (Homo sapiens) (UniProt P11229); test: Cholinergic receptor muscarinic 1 (CHRM1) small molecule agonists, cell-based qHTS assay (AID 1963589); further: nearly all actives have a fitted effect of over 35% in size
Procedure, shortened: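 Homogeneous fluorescence calcium flux, agonist mode. Human M1-expressing CHO cells; compound dosed at 15 concentrations, three independent runs; signal sampled every 1 sec.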

[14] = cAMP Responsive Elements (CRE) small molecule agonists, cell-based qHTS assay (AID 1963590)
Procedure, shortened: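 HEK 293T cells stably bearing CRE-bla were plated at 2,000 cells per well and rested 18 h. Compounds, positive controls or DMSO were added for 3 h at 37 C. LiveBLAzer B/G substrate was then loaded for 2 h at room temperature.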

[15] = cAMP Responsive Elements (CRE) small molecule antagonists, cell-based qHTS assay (AID 1963591; active means well fitted inhibition curve with a large enough effect in the signal ratio in the repeat runs, not every such curve was filed as active; the % refers to the signal ratio)
Procedure, shortened: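 First, CRE-bla HEK293T cells settled 18 h at 37 C. Next, compound and 0.25 uM final NKH477 were applied for 3 h. Last, LiveBLAzer B/G substrate was loaded for 2 h at room temperature.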

[16] = target: D(2) dopamine receptor (Homo sapiens) (UniProt P14416); test: Dopamine D2 receptor (DRD2) small molecule antagonists, cell-based qHTS assay (AID 1963595; active means well fitted inhibition curve with a large enough effect in the signal ratio in the repeat runs, with a control signal flat; the % refers to the signal ratio)
Procedure, shortened: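 In this cell-based antagonist screen, compounds act for 10 min at room temperature before a 30 min challenge with 12 nM quinpirole and 200 nM NKH477. cAMP is quantified by HTRF competition in DRD2-HEK293 cells containing 0.1 mM Ro20-1724.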

[17] = target: Beta-2 adrenergic receptor (Homo sapiens) (UniProt P07550); test: Adrenergic beta2 receptor (ADRB2) small molecule antagonists, cell-based qHTS assay (AID 1963592); further: series mostly up to about 92 µM; nearly all actives have a fitted effect of over 50% in size
Procedure, shortened: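 Assay format: CHO-ADRB2 cells, 18-20hr seeding at 37C/5% CO2, then compound plus 1nM isoproterenol agonist mix for 0.5hr RT. Homogeneous time-resolved fluorescence cAMP detection after 1hr, expressed as 665/615 nm ratio.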

[18] = target: Beta-2 adrenergic receptor (Homo sapiens) (UniProt P07550); test: Adrenergic beta2 receptor (ADRB2) small molecule agonists, cell-based qHTS assay (AID 1963593);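 further: CHO cells stably overexpressing human ADRB2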
Procedure, shortened: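 CHO cells stably over-expressing ADRB2 were plated overnight at 37C, then dosed with compounds plus a stimulation mix containing 100uM IBMX and 25uM Ro-20-1724 for 0.5hr at room temperature. cAMP was measured by HTRF competition, 1hr.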

[19] = target: D(2) dopamine receptor (Homo sapiens) (UniProt P14416); test: Dopamine D2 receptor (DRD2) small molecule agonists, cell-based qHTS assay (AID 1963594); further: nearly all actives have a fitted effect of over 35% in size
Procedure, shortened: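 HEK293 cells stably expressing human DRD2, pre-treated with PDE inhibitor Ro20-1724 (0.1 mM final) and compound 10 min at room temperature, then stimulated with NKH477 (200nM […]) for 30 min. cAMP read by HTRF (665/620 nm).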

[20] = p53 small molecule agonists, cell-based qHTS assay (AID 1963582; active means well fitted activation curve with a large enough effect in the signal ratio in the repeat runs, not every such curve was filed as active; the % refers to the signal ratio)
Procedure, shortened: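 16 h compound exposure (37 C) of p53 response element–bla cells, preceded by 5 h recovery at 37 C/5% CO2; read-out via LiveBLAzer B/G FRET substrate, 2 h RT, fluorescence intensity.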
On the % scale 0 is the no-effect control and ±100 the full control effect.

Chain of KiSS-1 receptor (Homo sapiens) (Q969F8 whole entry, looked up): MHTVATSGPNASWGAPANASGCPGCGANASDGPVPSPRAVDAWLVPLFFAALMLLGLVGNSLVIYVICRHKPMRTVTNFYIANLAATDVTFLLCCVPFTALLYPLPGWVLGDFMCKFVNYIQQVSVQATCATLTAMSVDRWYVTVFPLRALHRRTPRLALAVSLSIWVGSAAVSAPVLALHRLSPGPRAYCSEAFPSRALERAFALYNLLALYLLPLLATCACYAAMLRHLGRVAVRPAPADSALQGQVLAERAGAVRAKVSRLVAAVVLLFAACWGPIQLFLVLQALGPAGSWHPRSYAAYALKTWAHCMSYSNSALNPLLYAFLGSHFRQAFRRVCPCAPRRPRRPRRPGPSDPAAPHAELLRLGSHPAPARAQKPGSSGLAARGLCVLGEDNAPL
Chain of Beta-2 adrenergic receptor (Homo sapiens) (P07550 whole entry, looked up): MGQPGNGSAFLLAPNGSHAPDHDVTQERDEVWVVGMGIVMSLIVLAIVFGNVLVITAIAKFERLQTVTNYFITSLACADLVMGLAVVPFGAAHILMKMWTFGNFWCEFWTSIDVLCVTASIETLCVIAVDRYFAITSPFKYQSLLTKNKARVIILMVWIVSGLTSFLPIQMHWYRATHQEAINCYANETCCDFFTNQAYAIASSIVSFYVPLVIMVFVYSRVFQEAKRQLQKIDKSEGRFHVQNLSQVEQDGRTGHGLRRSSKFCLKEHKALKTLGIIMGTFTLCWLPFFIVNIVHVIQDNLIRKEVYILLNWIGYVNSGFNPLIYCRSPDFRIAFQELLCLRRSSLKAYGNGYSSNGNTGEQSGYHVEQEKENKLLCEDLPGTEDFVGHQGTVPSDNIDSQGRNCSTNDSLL
Chain of Muscarinic acetylcholine receptor M1 (Homo sapiens) (P11229 whole entry, looked up): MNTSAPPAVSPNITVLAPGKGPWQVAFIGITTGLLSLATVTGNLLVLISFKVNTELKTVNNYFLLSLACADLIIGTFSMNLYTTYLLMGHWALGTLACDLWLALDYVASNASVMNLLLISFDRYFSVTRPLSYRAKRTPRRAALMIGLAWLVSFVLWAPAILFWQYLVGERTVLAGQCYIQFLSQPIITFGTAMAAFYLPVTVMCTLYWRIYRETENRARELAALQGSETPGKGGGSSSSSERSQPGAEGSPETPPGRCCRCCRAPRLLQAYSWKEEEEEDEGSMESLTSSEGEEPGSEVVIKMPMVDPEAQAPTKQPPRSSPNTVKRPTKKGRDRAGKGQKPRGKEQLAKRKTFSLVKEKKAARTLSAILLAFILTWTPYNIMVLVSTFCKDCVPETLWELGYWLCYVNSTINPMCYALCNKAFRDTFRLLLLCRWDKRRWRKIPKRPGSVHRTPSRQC
Chain of 5-hydroxytryptamine receptor 2A (Homo sapiens) (P28223 whole entry, looked up): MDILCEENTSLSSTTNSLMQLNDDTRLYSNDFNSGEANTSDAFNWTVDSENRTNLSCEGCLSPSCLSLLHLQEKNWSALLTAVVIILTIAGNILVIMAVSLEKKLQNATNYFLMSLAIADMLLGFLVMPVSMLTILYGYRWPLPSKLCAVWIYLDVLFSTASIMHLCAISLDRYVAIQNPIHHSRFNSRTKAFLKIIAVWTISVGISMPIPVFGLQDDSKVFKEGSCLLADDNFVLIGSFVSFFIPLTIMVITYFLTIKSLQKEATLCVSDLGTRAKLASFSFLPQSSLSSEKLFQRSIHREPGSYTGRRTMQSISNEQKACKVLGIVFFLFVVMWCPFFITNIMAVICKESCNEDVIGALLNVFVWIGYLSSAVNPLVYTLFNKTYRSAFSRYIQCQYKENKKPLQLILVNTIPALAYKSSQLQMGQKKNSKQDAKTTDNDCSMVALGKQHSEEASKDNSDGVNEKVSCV
Chain of D(2) dopamine receptor (Homo sapiens) (P14416 whole entry, looked up): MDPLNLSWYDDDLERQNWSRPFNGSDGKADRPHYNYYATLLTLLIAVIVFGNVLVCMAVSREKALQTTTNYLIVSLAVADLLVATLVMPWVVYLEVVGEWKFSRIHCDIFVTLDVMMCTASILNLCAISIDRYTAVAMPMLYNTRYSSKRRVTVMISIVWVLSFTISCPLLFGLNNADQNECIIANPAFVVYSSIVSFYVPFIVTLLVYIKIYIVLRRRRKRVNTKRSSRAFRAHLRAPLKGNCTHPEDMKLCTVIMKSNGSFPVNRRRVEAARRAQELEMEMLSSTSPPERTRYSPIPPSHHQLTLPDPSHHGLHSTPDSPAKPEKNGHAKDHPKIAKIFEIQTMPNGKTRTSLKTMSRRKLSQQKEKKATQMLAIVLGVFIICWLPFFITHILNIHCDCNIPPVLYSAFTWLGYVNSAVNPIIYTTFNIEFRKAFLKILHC
Chain of Gonadotropin-releasing hormone receptor (Homo sapiens) (P30968 whole entry, looked up): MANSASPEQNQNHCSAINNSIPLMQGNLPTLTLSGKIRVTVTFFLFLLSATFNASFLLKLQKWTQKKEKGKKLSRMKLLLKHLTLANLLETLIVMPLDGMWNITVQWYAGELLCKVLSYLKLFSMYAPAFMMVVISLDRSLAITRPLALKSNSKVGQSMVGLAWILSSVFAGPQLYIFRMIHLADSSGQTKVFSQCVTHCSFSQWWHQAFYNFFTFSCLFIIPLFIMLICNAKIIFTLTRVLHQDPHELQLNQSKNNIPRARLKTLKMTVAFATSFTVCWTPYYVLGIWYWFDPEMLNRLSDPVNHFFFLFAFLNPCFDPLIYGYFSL

O=C(c1cc(O)c(O)c(O)c1)c1ccc(O)c(O)c1O
inactive: Potency [1] | Potency [2] | Potency [3] | Potency [4] | Potency [5] | Potency [6] | Potency [7] | Potency [8] | Potency [9] | Potency [10] | Potency [11] | Potency [12] | Potency [13] | Potency [14] | Potency [15] | Potency [16]

COC(=O)c1ccccc1O
68.7 µM (active) and inactive: Potency [2]
inactive: Potency [1] | Potency [3] | Potency [4] | Potency [5] | Potency [6] | Potency [7] | Potency [8] | Potency [9] | Potency [10] | Potency [14] | Potency [15] | Potency [17] | Potency [18] | Potency [19] | Potency [16]

Oc1c(Cl)cc(Cl)c(Cl)c1Cc1c(O)c(Cl)cc(Cl)c1Cl
active: Potency [1] 21.6 µM and 30.6 µM and 26.6 µM | Potency [2] 24.3 µM | Potency [9] 18.2 µM and 32.4 µM | Potency [10] 18.2 µM
36.3 µM (active) and inactive: Potency [8]
inactive: Potency [3] | Potency [4] | Potency [5] | Potency [6] | Potency [7] | Potency [19] | Potency [16]

CCCCCCCCCCCCc1ccccc1
inactive: Potency [1] | Potency [3] | Potency [4] | Potency [5] | Potency [6] | Potency [7] | Potency [8] | Potency [9] | Potency [10] | Potency [11] | Potency [14] | Potency [15] | Potency [17] | Potency [18] | Potency [19] | Potency [16]
61.2 µM (active) and inactive: Potency [2]

CC1(C)O[C@@H]2C[C@H]3[C@@H]4C[C@H](F)C5=CC(=O)CC[C@]5(C)[C@H]4[C@@H](O)C[C@]3(C)[C@]2(C(=O)CO)O1
inactive: Potency [1] | Potency [2] | Potency [3] | Potency [4] | Potency [5] | Potency [6] | Potency [7] | Potency [8] | Potency [9] | Potency [10] | Potency [20] | Potency [14] | Potency [17] | Potency [19] | Potency [16]

CC1(C)C(=O)N(Cl)C(=O)N1Cl
inactive: Potency [1] | Potency [2] | Potency [3] | Potency [4] | Potency [5] | Potency [6] | Potency [7] | Potency [8] | Potency [9] | Potency [10] | Potency [11] | Potency [12] | Potency [13] | Potency [14] | Potency [15] | Potency [17] | Potency [18] | Potency [19] | Potency [16]

O=[Se](O)O
active: Potency [11] 19.5 µM
inactive and 5.23 µM (active): Potency [2]
inactive: Potency [1] | Potency [3] | Potency [4] | Potency [5] | Potency [6] | Potency [7] | activity change, negative = cytotoxicity [8] -2.48% [at 13.5 µM] | Potency [9] | Potency [10] | activation [11] -0.26% [at 15.9 µM] | Potency [12] | Potency [13] | activity change, negative = inhibition [15] 2.98% [at 18.9 µM] | Potency [17] | Potency [19] | Potency [16]

CCCOC(=O)NCCCN(C)C
inactive: Potency [1] | Potency [2] | Potency [3] | Potency [4] | Potency [5] | Potency [6] | Potency [7] | Potency [8] | Potency [9] | Potency [10] | Potency [12] | Potency [13] | Potency [14] | Potency [15] | Potency [17] | Potency [18] | Potency [19] | Potency [16]

From PubChem BioAssay (Tox21)
